In PubChem BioAssay (NCI):
The panel holds about 83,000 compounds, 20% with a hit somewhere; the sample as a whole holds those more often.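 Testing used 96-well plates and a 48-hour single-concentration exposure. Example: -40 means 40% of the starting cells died.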 Active and inactive are the calls of the source. Rule for the calls: active = growth percent below 10; inactive = the rest.

What was measured:
Test in all cases: NCI-60 one-dose screen, 48 h (100 = growth as untreated, 0 = no growth, -100 = all killed)
HCT-15 colon = settings: 10 µM unless noted
HT29 colon = settings: 10 µM unless noted
SNB-75 CNS = settings: 10 µM unless noted
SNB-19 CNS = settings: 10 µM unless noted
PC-3 prostate = settings: 10 µM unless noted
SK-MEL-5 melanoma = settings: 10 µM unless noted
UACC-62 melanoma = settings: 10 µM unless noted
SK-MEL-28 melanoma = settings: 10 µM unless noted
U251 CNS = settings: 10 µM unless noted
LOX IMVI melanoma = settings: 10 µM

Measured: growth

COc1cc(/C=C/C(=O)c2ccccc2)ccc1Oc1nc(Nc2ccc(F)cc2)nc(N(C)C)n1
active: HCT-15 colon -0.132% | SNB-19 CNS 3.33%
inactive: HT29 colon 14.5% | SNB-75 CNS 39.9% | PC-3 prostate 30.2% | SK-MEL-5 melanoma 18.9% | UACC-62 melanoma 14.8% | SK-MEL-28 melanoma 18%

Cc1ccc(C(=O)CSc2nc3ccc(F)cc3c(=O)n2-c2ccc(Cl)cc2)cc1
inactive: HCT-15 colon 59.2% | HT29 colon 49.9% | U251 CNS 19.6% | PC-3 prostate 25.9% | SK-MEL-5 melanoma 68.1% | UACC-62 melanoma 71.4% | LOX IMVI melanoma 60.7% | SK-MEL-28 melanoma 77.2%
active: SNB-75 CNS -19.4%

Cc1ccc(-c2nnc3ccc(N/N=C/c4ccccc4)nn23)cc1
inactive: HCT-15 colon 69.2% | HT29 colon 118% | SNB-19 CNS 86.6% | U251 CNS 75.1% | UACC-62 melanoma 98.4% | LOX IMVI melanoma 47.5% | SK-MEL-28 melanoma 95.7%
active: SNB-75 CNS -17%

COc1ccc(-c2nc3ccc(C(=O)NN4C(=O)c5ccc([N+](=O)[O-])cc5C4=O)cc3[nH]2)cc1
inactive: HCT-15 colon 95.9% | HT29 colon 87.1% | SNB-75 CNS 83.3% | U251 CNS 97% | PC-3 prostate 90.5% | SK-MEL-5 melanoma 83.1% | UACC-62 melanoma 80.2% | LOX IMVI melanoma 87.1% | SK-MEL-28 melanoma 95.6%

CC1(C)CC[C@]2(C(=O)Nc3ccc(Br)cc3)CC[C@]3(C)C(=CCC4[C@@]5(C)C[C@@H](O)[C@H](O)[C@@](C)(CO)C5CC[C@]43C)C2C1 (stereo not given in full)
active: HCT-15 colon -13% | HT29 colon -60.9% | U251 CNS -18.9% | PC-3 prostate -13.8% | SK-MEL-5 melanoma -94.4% | UACC-62 melanoma 8.99% | LOX IMVI melanoma -86.7%
inactive: SNB-75 CNS 57.8% | SK-MEL-28 melanoma 32.1%

Cc1ccc(NC(=O)[C@]23CCC(C)(C)CC2C2=CCC4[C@@]5(C)C[C@@H](O)[C@H](O)[C@@](C)(CO)C5CC[C@@]4(C)[C@]2(C)CC3)cc1 (stereo not given in full)
active: HT29 colon -50% | PC-3 prostate 5.82% | SK-MEL-5 melanoma -83.2% | LOX IMVI melanoma -6.45%
inactive: HCT-15 colon 11.7% | SNB-75 CNS 74.4% | U251 CNS 26.8% | UACC-62 melanoma 34.3% | SK-MEL-28 melanoma 47.9%

O=C(Cn1nc(-c2ccccc2)ccc1=O)N/N=C/c1ccc(N2CCOCC2)cc1
inactive: HCT-15 colon 97.2% | HT29 colon 113% | SNB-75 CNS 96.4% | U251 CNS 93.2% | PC-3 prostate 102% | SK-MEL-5 melanoma 92.4% | UACC-62 melanoma 83.7% | LOX IMVI melanoma 102% | SK-MEL-28 melanoma 104%

CCCS(=O)(=O)N1CCCC(C(=O)Nc2nc3ccc(NC(=O)c4ccc(F)c(OC)c4F)cc3s2)C1 (stereo not given)
active: SK-MEL-5 melanoma -41%
inactive: HCT-15 colon 37.1% | HT29 colon 54.2% | SNB-75 CNS 64.1% | U251 CNS 51.5% | PC-3 prostate 37.3% | UACC-62 melanoma 45.4% | LOX IMVI melanoma 37.6% | SK-MEL-28 melanoma 59.9%

Cc1ccc(C(=O)CSc2nc3ccc(C)cc3c(=O)n2-c2ccc(F)cc2)cc1
active: SNB-75 CNS 7.91%
inactive: HCT-15 colon 84.6% | HT29 colon 72.5% | U251 CNS 28.7% | PC-3 prostate 74% | SK-MEL-5 melanoma 72% | UACC-62 melanoma 86.1% | LOX IMVI melanoma 72.9% | SK-MEL-28 melanoma 88.1%

Cc1cc(=O)oc2cc(OCCCCOc3ccc(/C=C/C(=O)Nc4ccccc4N)cc3)ccc12
inactive: HCT-15 colon 75.8% | HT29 colon 91.4% | SNB-75 CNS 67% | U251 CNS 60.2% | PC-3 prostate 61% | UACC-62 melanoma 69.2% | SK-MEL-28 melanoma 81.2%
active: SK-MEL-5 melanoma -66.1% | LOX IMVI melanoma 0.965%

CCCSc1nc(NCCc2c[nH]c3ccccc23)c(C#N)c(-c2ccc(OC)cc2)n1
inactive: HCT-15 colon 21.8% | HT29 colon 22.5% | SNB-75 CNS 78.9% | U251 CNS 41.5% | PC-3 prostate 15.1% | SK-MEL-5 melanoma 29.5% | UACC-62 melanoma 71.7% | LOX IMVI melanoma 37.1% | SK-MEL-28 melanoma 71.4%

COc1ccc(/C=N/NC(=O)Cn2nc(Cc3ccc(OC)cc3)c3onc(C)c3c2=O)cc1
inactive: HCT-15 colon 70.2% | HT29 colon 38.1% | SNB-75 CNS 26.9% | U251 CNS 54.6% | PC-3 prostate 23.2% | SK-MEL-5 melanoma 91.6% | UACC-62 melanoma 48.5% | LOX IMVI melanoma 10.6% | SK-MEL-28 melanoma 29.8%

CC(=O)OC[C@@]1(C)C2CC[C@]3(C)C(CC=C4C5CC(C)(C)CC[C@]5(C(=O)Nc5cccc(C)c5)CC[C@]43C)[C@@]2(C)C[C@@H](OC(C)=O)[C@@H]1OC(C)=O (stereo not given in full)
active: SK-MEL-5 melanoma 3.77%
inactive: HCT-15 colon 30.9% | HT29 colon 25.5% | SNB-75 CNS 67.9% | U251 CNS 40.6% | PC-3 prostate 29.4% | UACC-62 melanoma 45.4% | LOX IMVI melanoma 11.6% | SK-MEL-28 melanoma 62.3%
